From PubChem
Vaccinia mCherry: inhibitors of vaccinia virus infection (mCherry reporter signal). Potency, µM (top dose mostly 36.5 µM), inactives show at the top dose activity change, negative = inhibition, hits mostly inhibitors. Vaccinia virus mCherry reporter infection, fluorescence. 0.63% of 310,000 active; calls by dose curve; tested in A549 cells; note: nearly all actives have a fitted effect of over 35% in size
AMA1-RON2 inh: disrupts binding of P. falciparum AMA1 to RON2; AlphaScreen AMA1-biotinylated RON2 peptide binding; Potency, µM (highest dose often 58.2 µM), for the others: at the highest dose activity change, negative = inhibition, most hits filed as inhibitors; 0.2% of 360,000 active; AID 720542;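 note: 0% = vehicle wells and -100% = peptide control; nearly all actives have a fitted effect of over 45% in size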
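AMA1 (3D7) with his tag at 25 nM final met compounds first, then biotinylated RON2 peptide at 25 nM; detection used donor plus acceptor beads, 10 µg/mL apiece, read by AlphaScreen after 30 min at room temperature.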
Pf growth 48h: P. falciparum growth inhibition at 48 hours (one generation); 5.9% of 310,000 active; P. falciparum luciferase growth in erythrocytes, 48 h; Potency, µM (series often up to 28.7 µM), for inactives: at the top dose activity change, negative = inhibition, actives largely listed as inhibitors
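Parasite viability was followed by luminescence of a genomically integrated firefly luciferase. Cultures held 0.1% parasitemia at 2% hematocrit (final), incubated under 5% CO2 at 37 C.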
Pf growth 96h: inhibits malaria parasite growth, 96 h | P. falciparum luciferase reporter growth, 96 h | 6.9% of 320,000 active | Potency, µM (top dose mostly 28.7 µM), inactives show top-dose activity change, negative = inhibition, usual class: inhibitors
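Cell-based qHTS: luciferase-tagged P. falciparum in erythrocytes (2% hematocrit, 0.05% parasitemia final) incubated with compounds for 96 hours, 37 C, 5% CO2; luciferase detection reagent then added and luminescence measured.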
Vaccinia Venus: vaccinia inhibition (Venus reporter). Vaccinia virus Venus reporter expression, fluorescence. Potency, µM (series often up to 36.5 µM), for the others: at the top dose activity change, negative = inhibition, hits mostly inhibitors. 0.46% of 330,000 active; calls by dose curve; tested in A549 cells; note: nearly all actives have a fitted effect of over 30% in size
* hit, by the source's call; i = inactive; u = inconclusive; x = not tested or not shown; [ ] = another dose, or the depositor's remark. This is a sample that favours compounds with a hit; in the whole collection about 8.7% have one here. Unless noted, calls come from the whole dose curve; as a rule, active = well fitted curve in the direction sought with a large enough effect; inconclusive = small, poorly fitted or top-dose-only effect, or another doubt; inactive = no such curve, though single readings can be large; an effect the other way counts as inactive or inconclusive. Unless noted, % is set by controls: 0 for no effect and ±100 for the full control effect; potency is the fitted concentration of half-maximal effect.

SMILES	Vaccinia mCherry	AMA1-RON2 inh	Pf growth 48h	Pf growth 96h	Vaccinia Venus
Cc1csc(NC(=O)C2CCN(S(=O)(=O)c3ccc4c(c3)oc(=O)n4C)CC2)n1	-13.7%	0.0%	x	3.29µM*	-17.3%
CCCS(=O)(=O)c1nc(S(=O)(=O)c2ccc(C)cc2)c(N2CCC(O)CC2)s1	-1.5%[7.34 µM]	6.7%	-5.8%	-9.6%	-2.2%[7.34 µM]
COc1ccc(C(=O)Nc2c(N)nc(SCC(=O)Nc3ccc(NC(C)=O)cc3)[nH]c2=O)cc1OC	i	-13.6%	-25.4%	10.4µM*	-3.4%
Cc1ccc(C)c(NC(=O)CSc2nnc(CCNC(=O)OC(C)(C)C)o2)c1	x	38.0%	x	-11.2%	x
NC(N)=Nc1nc(-c2ccccc2)c2ccccc2n1	-21.2%	-1.1%	11.7µM*	-18.2%	u
C=CCNC(=O)c1ccc(N(Cc2ccc(Cl)cc2)S(C)(=O)=O)cc1	x	2.7%	-2.9%	217.9%	x
Cc1nccn1-c1c2c(c(C#N)c3nc4ccccc4n13)CCC2	5.7%	-1.3%	-17.4%	18.6%	0.0%
O=c1c2ccccc2ncn1-c1cccc(Br)c1	-5.7%	-2.1%	25.9%	1.65µM*	-11.8%
COc1cc2nc(NC(=O)c3ccc(S(=O)(=O)N4CCCC4)cc3)sc2cc1OC	-4.5%	x	x	x	2.7%
COc1ccc(-c2csc(NC(=O)c3c(OC)cccc3OC)n2)cc1	u	-14.1%	5.86µM*	u	-15.6%
CCS(=O)(=O)c1nc(S(=O)(=O)c2ccc(C)cc2)c(N2CCC(C)CC2)s1	x	6.9%	u	-27.2%	x
Cc1ccc(NC(=S)NCc2ccc(Cl)cc2)c(OC(F)F)c1	-5.9%	48.3%	u	4.15µM*	-3.4%
Nc1nc2ccc(O)cc2s1	-16.3%	12.9%	1.7%	10.4µM*	-18.3%
O=C(Oc1c(Br)cc([N+](=O)[O-])cc1Br)c1cccnc1	i	-25.4%	-16.9%	6.57µM*	-13.4%
Oc1ccccc1Nc1nc(NCc2ccccc2)c2ccccc2n1	u	36.4%	0.329µM*	59.6%	u
COc1ccc(-n2c(SCC(=O)Nc3nccs3)nnc2-c2ccoc2C)cc1	-24.7%	12.1%	x	u	-19.0%
CSCCC(NS(=O)(=O)c1ccc(C)cc1)C(=O)NC1CCCCCC1 (centres undefined)	-12.1%	-4.6%	9.28µM*	u	-10.2%
CCCS(=O)(=O)c1nc(S(=O)(=O)c2ccc(C)cc2)c(N2CCCC(C)C2)s1 (centres undefined)	-5.7%[7.34 µM]	-19.2%	u	u	-17.4%[7.34 µM]
COc1ccccc1-c1nnc(SCc2nc3ccccc3[nH]2)n1C	-7.3%	9.4%	-10.8%	x	-5.8%
CSc1cccc(NS(=O)(=O)c2ccc3c(c2)oc(=O)n3C)c1	-15.8%	-13.7%	x	11.7µM*	-14.0%
Nc1nn(-c2ccccc2)nc1C(=O)OCc1ccccc1F	x	x	17.2%	1.04µM*	x
Cn1nc(-c2ccccc2F)c2cc(C(=O)NCc3ccc(Cl)cc3)sc21	-28.0%	x	x	x	-22.5%
Cc1cc2c(c(-c3cnccn3)c1)OC(CNC(=O)c1cc(Cl)ccc1F)C2 (centres undefined)	-13.8%	x	x	x	-13.6%
CN1CCc2nc(SCC(=O)Nc3cccc(F)c3)c(C#N)c(-c3cccs3)c2C1	-9.5%	-14.4%	13.1µM*	10.4µM*	-0.8%
CCC1C(=O)NCCN1Cc1ccc2c(c1)CN(Cc1cccc(OC)c1)CCO2 (centres undefined)	-2.2%	x	x	x	3.8%
SMILES	Vaccinia mCherry	AMA1-RON2 inh	Pf growth 48h	Pf growth 96h	Vaccinia Venus
CCCOc1ccccc1C1NC(=O)NC(C)=C1C(=O)OCCOC(C)C (centres undefined)	-8.5%	-1.9%	u	11.7µM*	-26.4%
CC(=O)Nc1ccc(S(=O)(=O)N2CCN(c3cc(C)nc4ccccc34)CC2)cc1	-2.7%	20.1%	u	u	1.6%
CCc1ccc2oc(C(=O)Nc3c(C)n(C)n(-c4ccccc4)c3=O)cc(=O)c2c1	i	x	x	x	-22.6%
COc1cc(C(=O)N/N=C(\C)c2ccccn2)cc(OC)c1OC	u	12.4%	16.5%	17.6%	u
COc1ccc(S(=O)(=O)Nc2ccccc2C(=O)Nc2nc(-c3ccc(F)cc3)cs2)cc1OC	u	-0.8%	3.29µM*	u	u
Cn1c(SCc2nc3ccccc3[nH]2)nnc1-c1cccnc1	x	13.1%	7.7%	1.85µM*	x
COC(=O)C1CC(=O)N(c2ccc(C)cc2)C1 (centres undefined)	i	-0.8%	3.8%	-0.1%	-14.0%
CCCCN(CC)CCNC(=O)c1cc2c(-c3ccc(Cl)cc3)nn(C)c2s1	10µM*	-18.0%	0.329µM*	-0.7%	u
Cc1ccc(S(=O)(=O)N(C)c2ccc(OCC(=O)NCC3(N(C)C)CCCCC3)cc2)cc1	-26.2%	-13.6%	9.28µM*	9.28µM*	-18.1%
CC(=O)OC1CC(OC2C(O)CC(OC3C(O)CC(OC4CCC5(C)C(CCC6C5CCC5(C)C(C7=CC(=O)OC7)CCC65O)C4)OC3C)OC2C)OC(C)C1OC1OC(CO)C(O)C(O)C1O (centres undefined)	4.47µM*	3.7%	x	x	5.62µM*
CCOC(=O)C1CCCN(C(=O)c2nn(-c3ccc(C)cc3)c(=O)c3c2c2ccccc2n3C)C1 (centres undefined)	4.4%	x	x	x	9.1%
Cc1ccc(C)c(S(=O)(=O)N2CCN(c3nc(CN4CCOCC4)nc4sc(C)c(C)c34)CC2)c1	x	-17.1%	11.7µM*	11.7µM*	x
Clc1nc(-c2ccccc2)c2ccccc2n1	-12.2%	16.4%	8.0%	u	-4.9%
CC[C@@H](C)[C@@H](N)C1=N[C@H](C(=O)N[C@@H](CC(C)C)C(=O)N[C@@H](CCC(=O)O)C(=O)N[C@@H](C(=O)N[C@@H]2CCCCNC(=O)[C@@H](CC(N)=O)NC(=O)[C@@H](CC(=O)O)NC(=O)[C@@H](Cc3cnc[nH]3)NC(=O)[C@@H](Cc3ccccc3)NC(=O)[C@@H]([C@H](C)CC)NC(=O)[C@@H](CCCN)NC2=O)[C@@H](C)CC)CS1	i	x	x	x	u
COc1cc(CN2CCN(Cc3c[nH]c4ccccc34)CC2CCO)cc(OC)c1 (centres undefined)	x	-7.0%	-21.5%	10.4µM*	x
CCC/C(=N\NC(=O)c1ccco1)c1ccc(Cl)s1	x	22.6%	-27.8%	13.1µM*	x
CCn1c2c(c(=N)c3c1CCC3)CCCC2	i	-6.9%	0.522µM*	u	-9.2%
Cc1ccc(Cl)cc1NC(=O)COC(=O)C12CC3CC(CC(C3)C1)C2	-3.8%	-12.6%	3.7µM*	7.38µM*	-23.5%
COc1cc(OC)c(NC(=O)N2CCc3c([nH]c4ccccc34)C2c2ccccc2F)cc1Cl (centres undefined)	-13.9%	x	x	x	-13.1%
Cc1c(-c2ccncc2)oc2ccc(Br)cc2c1=O	x	x	9.28µM*	u	x
CCC(=O)N1c2ccccc2C(C)(c2ccccc2)CC1(C)C (centres undefined)	-6.8%	x	x	x	0.0%
COc1ccc2nc(NN=C(C)c3ccccn3)cc(C)c2c1	1µM*	u	x	x	u
Cc1ccc(NC(=O)Cn2cccc2)c(C)c1	i	-12.8%	x	13.1µM*	-12.6%
Cc1ccc(NC(=O)c2ccccc2OCC(=O)Nc2ccccc2F)cc1S(=O)(=O)N(C)C	x	0.0%	9.28µM*	7.38µM*	x
